Test results taken from PubChem BioAssay AID1159580 (chemical genetic matrix, 2015).
Several values for one entry are separate records, joined by “and”; a condition that tells them apart may be missing. Equal entries are not always repeated. In all, about 5,500 compounds went through this assay and about 2,000 (36%) were called active. Another 18% or so got no clear call; they are omitted. The list shows a part of the results. Unmarked numbers belong to inactive results. No stated cut-off is given here; in the data, active means normalized growth mostly below about 0.91 (no sharp cut-off); inconclusive means no clear call, values can overlap the other calls; inactive means mostly above about 0.92.

Assay: chemical genetic growth profiling, strain panel (AID 1159580);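 further: tested at 20 µM; growth read once vehicle control cultures reached saturation at 30 °C; 1 = growth at the plate median or of vehicle wells; lower values mean less growth of the strain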
Settings: S. cerevisiae deletion strains, growth OD
[1] = locus YDL101C, strain DUN1, active compounds read low
[2] = locus YGR078C, strain PAC10, active compounds read low
[3] = locus YHR030C, strain SLT2, active compounds read low
[4] = locus YJR075W, strain HOC1, active compounds read low
[5] = locus YNL153C, strain GIM3, active compounds read low
[6] = locus YNL322C, strain KRE1, active compounds read low
[7] = locus YHR079C, strain IRE1, active compounds read low
[8] = locus YJL095W, strain BCK1, active compounds read low
[9] = locus YJR066W, strain TOR1, active compounds read low
[10] = locus YLR113W, strain HOG1, active compounds read low
[11] = locus YNL183C, strain NPR1, active compounds read low
[12] = locus YOR231W, strain MKK1, active compounds read low
[13] = locus YPL256C, strain CLN2, active compounds read low

**Q.** Which normalized growth (locus YAL013W, strain DEP1, active compounds read low) does the source give for `CC1CN=C(NC2CCCCC2)S1` (centres undefined) here?
**A.** 0.987

**Q.** And the normalized growth (locus YBR229C, strain ROT2, active compounds read low)?
**A.** 1

**Q.** What about the normalized growth [1] of the same compound?
**A.** 0.977

**Q.** What about the normalized growth (locus YDL134C, strain PPH21, active compounds read low) of the same compound?
**A.** 1.01

**Q.** What about the normalized growth (locus YDR150W, strain NUM1, active compounds read low) of the same compound?
**A.** 0.947

**Q.** And the normalized growth (locus YEL061C, strain CIN8, active compounds read low)?
**A.** 1.01

**Q.** And the normalized growth [2]?
**A.** 0.998

**Q.** And the normalized growth [3]?
**A.** 0.997

**Q.** And the normalized growth (locus YHR087W, strain rtc3, active compounds read low)?
**A.** 1.02

**Q.** And the normalized growth (locus YJL187C, strain SWE1, active compounds read low)?
**A.** 1.01

**Q.** What about the normalized growth (locus YJR043C, strain POL32, active compounds read low) of the same compound?
**A.** 0.982

**Q.** And the normalized growth [4]?
**A.** 0.998

**Q.** And the normalized growth (locus YLR039C, strain RIC1, active compounds read low)?
**A.** 1.05

**Q.** What about the normalized growth (locus YLR058C, strain SHM2 (second series), active compounds read low) of the same compound?
**A.** 0.988

**Q.** And the normalized growth (locus YLR085C, strain ARP6, active compounds read low)?
**A.** 1.02

**Q.** And the normalized growth (locus YLR262C, strain YPT6, active compounds read low)?
**A.** 1.04

**Q.** And the normalized growth (locus YML094W, strain GIM5, active compounds read low)?
**A.** 1

**Q.** What about the normalized growth (locus YMR219W, strain ESC1, active compounds read low) of the same compound?
**A.** 1.01

**Q.** What about the normalized growth (locus YMR263W, strain SAP30, active compounds read low) of the same compound?
**A.** 0.93

**Q.** And the normalized growth [5]?
**A.** 1.01

**Q.** What about the normalized growth (locus YNL298W, strain CLA4 (second series), active compounds read low) of the same compound?
**A.** 1.02

**Q.** And the normalized growth [6]?
**A.** 0.99

**Q.** And the normalized growth (locus YNR030W, strain Alg12, active compounds read low)?
**A.** 1

**Q.** What about the normalized growth (locus YOL006C, strain TOP1, active compounds read low) of the same compound?
**A.** 1.01

**Q.** And the normalized growth (locus YPL055C, strain LGE1, active compounds read low)?
**A.** 0.874

**Q.** What about the normalized growth (locus YPL241C, strain CIN2, active compounds read low) of the same compound?
**A.** 1.01

**Q.** What about the normalized growth (locus YPR135W, strain CTF4, active compounds read low) of the same compound?
**A.** 1.01

**Q.** With `C[N+]1(C)C2CCC1CC(OC(=O)C(CO)c1ccccc1)C2` (centres undefined) as the compound, how does the normalized growth (locus YAL040C, strain CLN3, active compounds read low) read?
**A.** 1.04 and 1.01

**Q.** What about the normalized growth (locus YCL061C, strain MRC1 (second series), active compounds read low) of the same compound?
**A.** 1

**Q.** And the normalized growth (locus YDR363W, strain ESC2, active compounds read low)?
**A.** 0.993

**Q.** And the normalized growth (locus YER002W, strain NOP16, active compounds read low)?
**A.** 1 and 0.996

**Q.** And the normalized growth [2]?
**A.** 1.02

**Q.** And the normalized growth [3]?
**A.** 0.972

**Q.** What about the normalized growth [7] of the same compound?
**A.** 0.976

**Q.** And the normalized growth [8]?
**A.** 1

**Q.** And the normalized growth [9]?
**A.** 0.917

**Q.** What about the normalized growth [4] of the same compound?
**A.** 1

**Q.** What about the normalized growth [10] of the same compound?
**A.** 0.989

**Q.** What about the normalized growth (locus YNL128W, strain TEP1, active compounds read low) of the same compound?
**A.** 1.01

**Q.** What about the normalized growth [5] of the same compound?
**A.** 1.01

**Q.** What about the normalized growth (locus YNL175C, strain NOP13, active compounds read low) of the same compound?
**A.** 1.01

**Q.** What about the normalized growth [11] of the same compound?
**A.** 0.929

**Q.** And the normalized growth (locus YNL197C, strain WHI3, active compounds read low)?
**A.** 1.02 and 1.01

**Q.** And the normalized growth (locus YNL224C, strain SQS1, active compounds read low)?
**A.** 1.01 and 0.997

**Q.** What about the normalized growth [6] of the same compound?
**A.** 1.03 and 1.02

**Q.** And the normalized growth (locus YOR083W, strain WHI5 (second series), active compounds read low)?
**A.** 1.02

**Q.** And the normalized growth [12]?
**A.** 0.968

**Q.** What about the normalized growth [13] of the same compound?
**A.** 0.957

**Q.** What does the source list for `COc1cc(C2SCCS2)cc(Br)c1OC(=O)NC(=O)c1c(Cl)cccc1Cl`?
**A.** normalized growth (locus YAR019C, strain CDC15, active compounds read low): 0.965; normalized growth (locus YBL105C, strain PKC1, active compounds read low): 0.955; normalized growth (locus YBR135W, strain CKS1, active compounds read low): 0.968; normalized growth (locus YBR136W, strain MEC1, active compounds read low): 0.954; normalized growth (locus YBR160W, strain CDC28, active compounds read low): 0.956; normalized growth (locus YDL017W, strain CDC7, active compounds read low): 0.958; normalized growth (locus YDL028C, strain MPS1, active compounds read low): 0.962; normalized growth [1]: 0.952; normalized growth (locus YDL108W, strain KIN28, active compounds read low): 0.953; normalized growth (locus YDL132W, strain cdc53, active compounds read low): 0.962; normalized growth (locus YDL214C, strain PRR2, active compounds read low): 0.953; normalized growth (locus YDR052C, strain DBF4, active compounds read low): 0.966; normalized growth (locus YDR054C, strain cdc34, active compounds read low): 0.955; normalized growth (locus YDR226W, strain ADK1, active compounds read low): 0.937; normalized growth (locus YDR477W, strain SNF1, active compounds read low): 0.939; normalized growth (locus YER123W, strain YCK3, active compounds read low): 0.936; normalized growth (locus YER133W, strain GLC7, active compounds read low): 0.936; normalized growth (locus YFL009W, strain cdc4, active compounds read low): 0.956; normalized growth (locus YFL029C, strain CAK1, active compounds read low): 0.974; normalized growth (locus YFR003C, strain YPI1, active compounds read low): 0.948; normalized growth (locus YFR019W, strain FAB1, active compounds read low): 0.966; normalized growth (locus YFR028C, strain CDC14, active compounds read low): 0.968; normalized growth (locus YGR040W, strain KSS1, active compounds read low): 0.936; normalized growth (locus YGR052W, strain FMP48, active compounds read low): 0.988; normalized growth (locus YGR092W, strain DBF2, active compounds read low): 0.919; normalized growth [3]: 1.15 [resistant] (active); normalized growth [7]: 0.985; normalized growth (locus YHR082C, strain KSP1, active compounds read low): 1.06; normalized growth (locus YHR205W, strain SCH9, active compounds read low): 0.987; normalized growth (locus YIL147C, strain SLN1, active compounds read low): 0.963; normalized growth [8]: 0.958; normalized growth (locus YJL128C, strain PBS2, active compounds read low): 0.916; normalized growth (locus YJL157C, strain FAR1, active compounds read low): 0.909; normalized growth (locus YJR016C, strain ILV3, active compounds read low): 0.966; normalized growth (locus YJR066W, strain TOR1 (second series), active compounds read low): 0.926; normalized growth [9]: 1.02; normalized growth (locus YKL048C, strain ELM1, active compounds read low): 0.951; normalized growth (locus YKL067W, strain YNK1, active compounds read low): 0.943; normalized growth (locus YKL101W, strain HSL1, active compounds read low): 0.957; normalized growth (locus YKL193C, strain SDS22, active compounds read low): 0.974; normalized growth (locus YKL203C, strain TOR2, active compounds read low): 0.974; normalized growth [10]: 1; normalized growth (locus YLR133W, strain CKI1, active compounds read low): 0.942; normalized growth (locus YLR403W, strain SFP1, active compounds read low): 0.905; normalized growth (locus YML070W, strain DAK1, active compounds read low): 0.962; normalized growth (locus YMR001C, strain CDC5, active compounds read low): 0.962; normalized growth (locus YMR205C, strain PFK2 (second series), active compounds read low): 0.954; normalized growth (locus YMR277W, strain FCP1, active compounds read low): 0.966; normalized growth (locus YNL006W, strain LST8, active compounds read low): 0.967; normalized growth (locus YNL020C, strain ARK1, active compounds read low): 0.942; normalized growth (locus YNL161W, strain CBK1, active compounds read low): 0.951; normalized growth [11]: 0.997; normalized growth (locus YNL207W, strain RIO2, active compounds read low): 0.964; normalized growth (locus YNL222W, strain SSU72, active compounds read low): 0.975; normalized growth (locus YNL307C, strain MCK1 (second series), active compounds read low): 0.937; normalized growth (locus YOL078W, strain AVO1, active compounds read low): 0.96; normalized growth (locus YOL136C, strain PFK27, active compounds read low): 0.937; normalized growth (locus YOR061W, strain CKA2, active compounds read low): 0.934; normalized growth (locus YOR119C, strain RIO1, active compounds read low): 0.994; normalized growth [12]: 0.993; normalized growth (locus YOR329C, strain SCD5, active compounds read low): 0.956; normalized growth (locus YPL031C, strain PHO85, active compounds read low): 0.905; normalized growth (locus YPL153C, strain RAD53, active compounds read low): 0.941; normalized growth (locus YPL204W, strain HRR25, active compounds read low): 0.876; normalized growth (locus YPL209C, strain IPL1, active compounds read low): 0.963; normalized growth [13]: 1.07; normalized growth (locus YPR025C, strain CCL1, active compounds read low): 0.966; normalized growth (locus YPR106W, strain ISR1, active compounds read low): 0.957; normalized growth (locus YPR111W, strain DBF20, active compounds read low): 0.933; normalized growth (strain NNK1, active compounds read low): 0.957; normalized growth (strain TSCII, active compounds read low): 0.958
